What was measured:
Experiment in all cases: log2 ratio of Biotin-Ahx-Ub-VS probe labelling (fragment/DMSO); higher = less target engagement (more negative = stronger competition), active = hit call of the paper (q ≤ 0.05, log2 ratio ≤ -1)
Conditions in all cases: compound concentration: 200 uM; treatment time: 3 h
USP16 = USP16 (UniProt Q9Y5T5)
In short: (§1)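 Global-median-normalised Spectronaut label-free quantities were compared by unpaired t-test, and values are average log2 ratios of fragment over vehicle. Only proteins with ≥2 unique peptides were used. HEK293T lysate (495 µg per sample) was treated in triplicate with fragment at 200 µM or vehicle for 3 h and then with Biotin-Ahx-Ub-VS at 0.5 µM final for 1 h. Labelled DUBs were then NeutrAvidin-enriched, digested with LysC and trypsin, and run by diaPASEF LC-MS/MS.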

USP19 = biological target: T1, USP19 (UniProt O94966)
T1 sequence (whole entry): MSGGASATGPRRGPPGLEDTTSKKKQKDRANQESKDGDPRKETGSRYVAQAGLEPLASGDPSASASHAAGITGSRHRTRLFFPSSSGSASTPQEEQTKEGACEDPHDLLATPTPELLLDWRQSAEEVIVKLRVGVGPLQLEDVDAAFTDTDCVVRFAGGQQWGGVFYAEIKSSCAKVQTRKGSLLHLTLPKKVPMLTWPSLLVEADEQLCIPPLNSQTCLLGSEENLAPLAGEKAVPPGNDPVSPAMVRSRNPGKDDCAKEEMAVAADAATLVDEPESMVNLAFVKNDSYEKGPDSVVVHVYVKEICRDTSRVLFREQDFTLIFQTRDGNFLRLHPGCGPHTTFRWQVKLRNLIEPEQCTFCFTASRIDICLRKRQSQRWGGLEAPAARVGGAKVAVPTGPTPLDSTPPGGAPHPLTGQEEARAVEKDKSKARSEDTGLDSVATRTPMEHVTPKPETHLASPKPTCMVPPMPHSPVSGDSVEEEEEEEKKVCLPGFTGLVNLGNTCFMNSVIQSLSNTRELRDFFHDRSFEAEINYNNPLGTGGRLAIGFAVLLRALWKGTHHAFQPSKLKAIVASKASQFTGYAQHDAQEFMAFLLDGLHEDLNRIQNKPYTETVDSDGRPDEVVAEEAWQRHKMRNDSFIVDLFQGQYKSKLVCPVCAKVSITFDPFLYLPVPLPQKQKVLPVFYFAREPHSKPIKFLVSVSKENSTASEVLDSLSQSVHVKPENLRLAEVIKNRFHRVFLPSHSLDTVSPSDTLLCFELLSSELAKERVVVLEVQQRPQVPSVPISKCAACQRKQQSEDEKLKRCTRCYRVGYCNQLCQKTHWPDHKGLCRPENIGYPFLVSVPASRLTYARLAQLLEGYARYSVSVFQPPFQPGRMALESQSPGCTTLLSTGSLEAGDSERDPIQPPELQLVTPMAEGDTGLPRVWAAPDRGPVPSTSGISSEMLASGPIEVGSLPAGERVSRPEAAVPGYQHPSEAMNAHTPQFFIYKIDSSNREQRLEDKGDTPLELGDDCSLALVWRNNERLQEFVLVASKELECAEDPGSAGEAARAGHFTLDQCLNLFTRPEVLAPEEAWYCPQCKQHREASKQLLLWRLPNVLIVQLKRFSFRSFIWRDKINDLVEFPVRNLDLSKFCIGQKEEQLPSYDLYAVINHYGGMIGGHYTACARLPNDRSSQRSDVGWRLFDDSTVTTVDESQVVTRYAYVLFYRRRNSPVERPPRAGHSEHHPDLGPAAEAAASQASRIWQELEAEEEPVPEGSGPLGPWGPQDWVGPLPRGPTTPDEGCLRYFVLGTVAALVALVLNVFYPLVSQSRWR
In short: as §1

USP24 = USP24 (UniProt Q9UPU5)
USP24, sequence (Q9UPU5 whole entry): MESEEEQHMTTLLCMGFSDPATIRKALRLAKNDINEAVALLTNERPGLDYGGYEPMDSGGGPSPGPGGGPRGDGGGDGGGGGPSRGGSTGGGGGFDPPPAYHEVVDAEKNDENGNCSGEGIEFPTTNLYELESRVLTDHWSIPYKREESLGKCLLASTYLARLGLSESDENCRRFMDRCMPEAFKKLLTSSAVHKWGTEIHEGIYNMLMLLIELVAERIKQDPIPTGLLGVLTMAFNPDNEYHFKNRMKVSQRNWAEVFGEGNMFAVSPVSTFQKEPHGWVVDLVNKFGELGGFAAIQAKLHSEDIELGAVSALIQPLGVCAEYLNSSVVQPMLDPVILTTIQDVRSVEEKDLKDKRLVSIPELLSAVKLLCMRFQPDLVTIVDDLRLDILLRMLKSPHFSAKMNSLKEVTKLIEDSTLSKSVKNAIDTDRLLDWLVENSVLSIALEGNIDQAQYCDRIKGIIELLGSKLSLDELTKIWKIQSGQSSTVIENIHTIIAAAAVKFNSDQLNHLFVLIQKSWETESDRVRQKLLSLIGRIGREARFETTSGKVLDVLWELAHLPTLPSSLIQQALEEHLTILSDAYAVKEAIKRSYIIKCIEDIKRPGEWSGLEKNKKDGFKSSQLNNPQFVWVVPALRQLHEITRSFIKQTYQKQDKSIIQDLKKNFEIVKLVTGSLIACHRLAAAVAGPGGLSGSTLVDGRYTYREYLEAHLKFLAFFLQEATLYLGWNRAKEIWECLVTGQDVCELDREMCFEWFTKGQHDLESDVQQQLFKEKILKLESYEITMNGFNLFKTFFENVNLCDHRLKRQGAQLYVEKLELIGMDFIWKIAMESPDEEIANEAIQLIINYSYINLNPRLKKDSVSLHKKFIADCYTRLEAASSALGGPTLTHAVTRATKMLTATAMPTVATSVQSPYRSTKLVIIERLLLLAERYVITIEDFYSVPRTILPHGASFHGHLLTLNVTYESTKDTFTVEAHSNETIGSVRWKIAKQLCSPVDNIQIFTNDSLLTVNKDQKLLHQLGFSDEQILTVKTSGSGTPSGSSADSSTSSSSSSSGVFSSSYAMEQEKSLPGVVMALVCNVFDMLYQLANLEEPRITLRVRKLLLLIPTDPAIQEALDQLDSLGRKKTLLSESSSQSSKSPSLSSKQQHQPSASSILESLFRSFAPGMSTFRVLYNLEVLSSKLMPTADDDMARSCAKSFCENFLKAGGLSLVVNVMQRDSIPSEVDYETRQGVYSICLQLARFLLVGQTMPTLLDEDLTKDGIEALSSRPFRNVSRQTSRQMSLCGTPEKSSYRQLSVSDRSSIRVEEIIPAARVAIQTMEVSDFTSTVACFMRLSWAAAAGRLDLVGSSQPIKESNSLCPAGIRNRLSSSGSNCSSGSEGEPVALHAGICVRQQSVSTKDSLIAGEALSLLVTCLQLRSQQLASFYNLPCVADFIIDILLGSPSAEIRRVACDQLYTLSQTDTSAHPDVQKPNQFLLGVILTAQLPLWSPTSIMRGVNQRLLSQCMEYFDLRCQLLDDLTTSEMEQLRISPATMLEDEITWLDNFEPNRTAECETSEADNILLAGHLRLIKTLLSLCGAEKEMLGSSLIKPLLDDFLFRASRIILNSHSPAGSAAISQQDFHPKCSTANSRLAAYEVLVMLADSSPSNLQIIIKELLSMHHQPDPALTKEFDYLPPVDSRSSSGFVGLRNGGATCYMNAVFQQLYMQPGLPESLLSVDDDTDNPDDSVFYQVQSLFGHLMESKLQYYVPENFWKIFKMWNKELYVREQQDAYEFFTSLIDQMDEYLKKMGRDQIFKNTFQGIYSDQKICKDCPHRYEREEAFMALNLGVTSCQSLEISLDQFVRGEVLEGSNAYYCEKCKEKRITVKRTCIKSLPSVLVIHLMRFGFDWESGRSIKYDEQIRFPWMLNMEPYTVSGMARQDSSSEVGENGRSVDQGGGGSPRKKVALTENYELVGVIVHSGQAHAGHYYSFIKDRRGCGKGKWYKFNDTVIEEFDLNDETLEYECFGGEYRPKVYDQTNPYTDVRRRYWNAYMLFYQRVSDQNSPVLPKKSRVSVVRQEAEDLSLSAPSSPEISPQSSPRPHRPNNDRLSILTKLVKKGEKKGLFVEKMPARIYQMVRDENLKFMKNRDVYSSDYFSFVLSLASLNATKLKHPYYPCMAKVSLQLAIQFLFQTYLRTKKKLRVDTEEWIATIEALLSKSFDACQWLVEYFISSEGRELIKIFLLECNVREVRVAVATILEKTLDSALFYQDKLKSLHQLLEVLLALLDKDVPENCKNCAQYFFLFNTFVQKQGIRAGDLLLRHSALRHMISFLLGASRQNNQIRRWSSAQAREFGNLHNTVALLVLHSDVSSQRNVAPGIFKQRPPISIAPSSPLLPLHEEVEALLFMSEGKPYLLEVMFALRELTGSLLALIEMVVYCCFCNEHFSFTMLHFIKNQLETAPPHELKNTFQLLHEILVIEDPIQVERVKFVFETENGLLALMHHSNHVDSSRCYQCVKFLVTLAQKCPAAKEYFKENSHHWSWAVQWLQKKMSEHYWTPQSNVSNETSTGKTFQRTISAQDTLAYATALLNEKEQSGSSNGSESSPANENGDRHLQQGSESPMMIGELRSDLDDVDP
In short: as §1

USP25 = biological target: T2, USP25 (UniProt Q9UHP3)
T2 sequence (whole entry): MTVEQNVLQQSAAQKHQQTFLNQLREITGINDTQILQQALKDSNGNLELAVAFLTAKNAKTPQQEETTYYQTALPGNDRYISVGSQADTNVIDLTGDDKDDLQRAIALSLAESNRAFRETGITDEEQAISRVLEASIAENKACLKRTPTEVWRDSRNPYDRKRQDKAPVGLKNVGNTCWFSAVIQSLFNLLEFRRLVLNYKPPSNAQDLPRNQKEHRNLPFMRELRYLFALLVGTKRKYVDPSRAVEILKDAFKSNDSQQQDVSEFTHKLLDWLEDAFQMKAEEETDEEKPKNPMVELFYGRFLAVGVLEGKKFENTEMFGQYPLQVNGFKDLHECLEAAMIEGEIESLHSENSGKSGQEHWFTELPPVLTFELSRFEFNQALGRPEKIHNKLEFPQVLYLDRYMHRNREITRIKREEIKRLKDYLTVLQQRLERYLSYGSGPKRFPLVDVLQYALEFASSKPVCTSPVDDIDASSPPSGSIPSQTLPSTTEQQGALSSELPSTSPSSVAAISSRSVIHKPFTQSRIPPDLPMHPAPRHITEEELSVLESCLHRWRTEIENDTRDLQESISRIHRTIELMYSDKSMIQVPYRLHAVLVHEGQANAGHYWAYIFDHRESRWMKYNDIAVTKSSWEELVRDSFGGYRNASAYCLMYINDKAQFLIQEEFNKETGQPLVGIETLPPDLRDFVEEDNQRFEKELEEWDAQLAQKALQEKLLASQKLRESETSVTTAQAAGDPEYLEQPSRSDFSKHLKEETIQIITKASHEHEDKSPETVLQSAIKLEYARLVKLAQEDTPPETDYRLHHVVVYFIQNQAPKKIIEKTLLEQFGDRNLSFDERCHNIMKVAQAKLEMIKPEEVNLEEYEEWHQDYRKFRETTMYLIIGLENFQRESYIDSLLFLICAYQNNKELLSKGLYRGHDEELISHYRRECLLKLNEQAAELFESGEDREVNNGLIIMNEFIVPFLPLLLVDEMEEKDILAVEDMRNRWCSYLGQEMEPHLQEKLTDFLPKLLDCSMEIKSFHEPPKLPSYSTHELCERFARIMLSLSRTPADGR
In short: as §1

USP28 = biological target: T3, USP28 (UniProt Q96RU2)
T3 sequence (whole entry): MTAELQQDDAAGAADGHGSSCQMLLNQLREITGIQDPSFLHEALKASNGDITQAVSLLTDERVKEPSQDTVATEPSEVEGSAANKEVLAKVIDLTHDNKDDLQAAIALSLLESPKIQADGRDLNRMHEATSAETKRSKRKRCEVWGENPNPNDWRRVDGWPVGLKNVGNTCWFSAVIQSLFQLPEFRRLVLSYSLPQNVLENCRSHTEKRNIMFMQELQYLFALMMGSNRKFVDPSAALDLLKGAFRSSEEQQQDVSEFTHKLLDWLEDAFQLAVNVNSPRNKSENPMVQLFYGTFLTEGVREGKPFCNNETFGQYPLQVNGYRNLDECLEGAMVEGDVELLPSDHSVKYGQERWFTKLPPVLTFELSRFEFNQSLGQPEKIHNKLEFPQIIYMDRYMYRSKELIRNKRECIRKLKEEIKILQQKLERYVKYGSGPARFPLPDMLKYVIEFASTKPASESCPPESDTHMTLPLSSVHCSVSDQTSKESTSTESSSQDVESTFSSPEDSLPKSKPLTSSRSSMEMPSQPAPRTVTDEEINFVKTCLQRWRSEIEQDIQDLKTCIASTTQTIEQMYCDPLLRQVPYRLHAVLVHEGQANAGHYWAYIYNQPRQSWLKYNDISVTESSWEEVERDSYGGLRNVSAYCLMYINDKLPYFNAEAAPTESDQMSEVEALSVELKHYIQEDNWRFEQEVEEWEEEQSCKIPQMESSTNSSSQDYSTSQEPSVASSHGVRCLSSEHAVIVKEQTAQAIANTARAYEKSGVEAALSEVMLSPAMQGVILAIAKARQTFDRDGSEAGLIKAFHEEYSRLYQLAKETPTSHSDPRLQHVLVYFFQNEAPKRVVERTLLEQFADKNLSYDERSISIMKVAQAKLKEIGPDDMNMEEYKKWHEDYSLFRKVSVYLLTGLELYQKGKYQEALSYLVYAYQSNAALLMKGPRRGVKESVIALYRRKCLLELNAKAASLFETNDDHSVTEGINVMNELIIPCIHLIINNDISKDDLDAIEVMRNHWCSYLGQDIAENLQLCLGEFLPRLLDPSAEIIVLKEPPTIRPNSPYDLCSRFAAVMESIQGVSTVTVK
In short: as §1

Measured: log2 ratio of Biotin-Ahx-Ub-VS probe labelling

USP16, sequence (Q9Y5T5 whole entry, looked up, the tested form may be a part): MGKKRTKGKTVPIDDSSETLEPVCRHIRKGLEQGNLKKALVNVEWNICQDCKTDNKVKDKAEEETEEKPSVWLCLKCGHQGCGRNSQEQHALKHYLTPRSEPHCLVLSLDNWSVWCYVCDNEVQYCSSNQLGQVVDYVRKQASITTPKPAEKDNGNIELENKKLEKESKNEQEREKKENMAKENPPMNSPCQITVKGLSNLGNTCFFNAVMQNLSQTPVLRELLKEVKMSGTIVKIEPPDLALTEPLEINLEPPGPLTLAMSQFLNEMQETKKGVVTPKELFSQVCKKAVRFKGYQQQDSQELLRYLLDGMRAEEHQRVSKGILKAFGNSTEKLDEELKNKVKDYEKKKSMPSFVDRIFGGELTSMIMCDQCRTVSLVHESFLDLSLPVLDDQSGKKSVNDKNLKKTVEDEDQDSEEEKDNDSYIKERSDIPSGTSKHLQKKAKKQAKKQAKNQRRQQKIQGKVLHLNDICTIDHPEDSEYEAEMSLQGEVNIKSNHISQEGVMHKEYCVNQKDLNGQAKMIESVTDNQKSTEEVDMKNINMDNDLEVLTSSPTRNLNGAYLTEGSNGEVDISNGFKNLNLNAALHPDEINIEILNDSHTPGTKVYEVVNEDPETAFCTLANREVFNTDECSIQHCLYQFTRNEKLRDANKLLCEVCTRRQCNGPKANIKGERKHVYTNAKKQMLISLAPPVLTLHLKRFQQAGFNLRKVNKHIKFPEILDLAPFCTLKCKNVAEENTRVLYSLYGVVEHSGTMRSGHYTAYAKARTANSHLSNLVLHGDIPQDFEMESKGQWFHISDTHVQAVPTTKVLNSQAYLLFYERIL

Cc1ccc(CN(C)C(=O)CCl)o1
inactive: USP16 -0.0354 | USP19 -0.241 | USP24 -0.411 | USP25 -0.156 | USP28 -0.465
